Measured values: PubChem BioAssay (NCATS)
Records with an inconclusive call do not appear. A call without a number means that no potency is given here. Activity calls are given as the source filed them. Calls come from the whole dose curve; as a rule, active = well fitted cell-killing curve with a large enough effect; inconclusive = small, poorly fitted or top-dose-only effect, or effect the other way; inactive = flat fitted curve, though single readings scatter.

Key:
Experiment in all cases: Primary qHTS to identify gynecologic anti-cancer compounds using libraries of approved drugs and bioactive compounds (AID 1345084); note: nearly all actives have a fitted effect of over 55% in size
Details in all cases: Gynecologic cancer cell panel viability, ATPlite luminescence, 48 h; series mostly up to 57.5 µM
PA-1 = test system: PA-1
Method in brief: (§1)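 Measured: luminescence after ATPlite addition (15 min, RT). Exposure: 48 h, 37 C, 5% CO2.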

Tov-21-G = test system: Tov-21-G
Method in brief: as §1

Tov112D = test system: Tov112D
Method in brief: as §1
Potency is the fitted concentration of half-maximal effect.

SMILES	Potency (PA-1)	Potency (Tov-21-G)	Potency (Tov112D)
CN(C)CCOC(C)(c1ccccc1)c1ccc(Cl)cc1 (stereo unspecified)	inactive	inactive	inactive
COc1cc2nc(C3CC3)nc(N3CCN(c4ccccc4OC)CC3)c2cc1OC	inactive	inactive	inactive
CCOC(=O)C1(CCOc2ccccc2)CCN(Cc2ccc(O)c(Cl)c2)CC1	inactive	inactive	inactive
CCc1cc2c(cc1CC)CC(NCC(O)c1ccc(O)c3[nH]c(=O)ccc13)C2 (stereo unspecified)	inactive	inactive	inactive
CC1=CC2/C=C(\C)CCC(O)C(=O)C(O)CC(=O)C23C(=O)NC(CC(C)C)C3C1C (stereo unspecified)	inactive	inactive	inactive
CC(O)(C(=O)C1CC1(CO)COC1OC(CO)C(O)C(O)C1O)C1C(O)CC2C3CC=C4CC(O)CC(O)C4(C)C3C(O)CC21C (stereo unspecified)	1.78 µM (active)	0.562 µM (active)	0.562 µM (active)
O=C(Nc1nc2ccc([N+](=O)[O-])cc2s1)C1CCCCC1	inactive	inactive	inactive
C[C@H](Nc1cc2c(-c3ccc4c(c3)OCO4)noc2cn1)c1ccccc1	inactive	inactive	inactive
S=C(c1ccc(-c2ccc(Cl)c(Cl)c2)o1)N1CCCCC1	inactive	inactive	inactive
c1cc(NCCc2c[nH]c3ccccc23)cc(Nc2ccncc2)c1	inactive	inactive	inactive
Clc1ccc(Cn2c(Cc3ccccc3)nc3ccccc32)cc1	inactive	inactive	inactive
CN(C)C(CCOc1cccc2ccccc12)c1ccccc1 (stereo unspecified)	inactive	inactive	inactive
CN(C)CCn1cc(-c2ccc(F)cc2)c(-n2cccc2)n1	inactive	inactive	inactive
COC1CC(O[C@H]2CC[C@]3(C)C4CC[C@@]5(C)C(=O)[C@]4(CC[C@@H]3C2)CC[C@@H]5C2=CC(=O)OC2)OC(C)C1OC1OC(COC2OC(CO)C(O)C(O)C2O)C(O)C(O)C1O (stereo partly specified)	3.16 µM (active)	2.24 µM (active)	1.12 µM (active)
Cc1cc(F)ccc1[C@H]1C[C@@H](N2CCN3C(=O)CC[C@H]3C2)CCN1C(=O)N(C)[C@H](C)c1cc(C(F)(F)F)cc(C(F)(F)F)c1	inactive	inactive	inactive
CC(=O)OC(C)(C)/C=C/C(=O)C(C)(O)C1C(O)CC2(C)C3CC=C(C(C)(C)C(=O)O)C(CC(=O)O)C3(C)C(=O)CC12C (stereo unspecified)	inactive	inactive	inactive
C=C1CC[C@@H]2[C@](C)(CO)[C@H](O)CC[C@@]2(C)[C@@H]1CC(O)C1=CCOC1=O (stereo partly specified)	inactive	inactive	inactive
CC(C)c1ccc(NC(=O)c2cccs2)c(-c2nc3ccccc3[nH]c2=O)c1	inactive	inactive	inactive
CC(C)c1ccccc1OC(=O)NCCc1ccc2ccccc2c1	inactive	inactive	inactive
CC(C)(O)C1Cc2c(ccc(C(=O)CCc3ccccc3)c2O)O1 (stereo unspecified)	12.6 µM (active)	12.6 µM (active)	10 µM (active)
CCCCCCCCC(=O)N[C@H](CN1CCCC1)[C@H](O)c1ccc2c(c1)OCCO2	inactive	inactive	inactive
Cc1cc(-c2nc(-c3ccc(OC(F)(F)F)cc3)no2)nn1Cc1ccnc(N2CCN(C3CC3)CC2)c1	inactive	inactive	inactive
C/C=C/C=C/C=C/C(=O)O[C@@H]1C=C2COC(=O)[C@]2(O)[C@@]2(C)CCCC(C)(C)[C@H]12	inactive	inactive	inactive

SMILES	Potency (PA-1)	Potency (Tov-21-G)	Potency (Tov112D)
NC(N)=N/N=C/c1ccccc1Cl	inactive	inactive	inactive
CC(C)(C[C@@](O)(Cc1cc2ccncc2[nH]1)C(F)(F)F)c1cc(F)ccc1O	inactive	inactive	inactive
CN1CCC(c2cn(C)c3ccc(OS(=O)(=O)c4c(F)cccc4F)cc23)CC1	inactive	inactive	inactive
Cc1cccc(CC(=O)N2CCc3c2ccc(-c2cn(C)c4ncnc(N)c24)c3F)n1	inactive	inactive	inactive
O=C(c1c(F)ccc(NS(=O)(=O)N2CC[C@@H](F)C2)c1F)c1c[nH]c2ncc(-c3cnc(C4CC4)nc3)cc12	inactive	11.2 µM (active)	inactive
Nc1nc2c(nc(Br)n2[C@@H]2O[C@@H]3COP(=O)(O)O[C@H]3[C@H]2O)c(=O)[nH]1	inactive	inactive	inactive
Nc1nc(O)c(C2=C3C(=Nc4ccccc43)C(=O)NCC2)[nH]1	inactive	inactive	inactive
CC(=O)NC(C)c1cnc(-c2cnc(Oc3ccc(OC(C)C)cc3)s2)s1 (stereo unspecified)	inactive	inactive	inactive
Cn1nc(C(C)(C)C)cc1C(=O)N[C@@H](Cc1cccc(Cl)c1)C(=O)NCC#N	inactive	inactive	inactive
OC[C@H]1O[C@@H](OC/C=C/c2ccc(O)cc2)[C@H](O)[C@@H](O)[C@@H]1O	inactive	inactive	inactive
COc1cc2c(cc1NS(=O)(=O)c1ccc(Br)cc1C)n(C)c(=O)n2C	inactive	inactive	inactive
CCc1cnc(N2CCC(c3nc(COc4ccc(-n5cnnn5)cc4)cs3)CC2)nc1	inactive	inactive	inactive
CCOc1cccc(NC(=O)c2ccc(N3CCCC3)c(C(F)(F)F)c2)c1	inactive	inactive	inactive
O=C(NS(=O)(=O)c1ccc(Br)s1)c1ccc(Cl)cc1Cl	inactive	inactive	inactive
CC(C)S(=O)(=O)NC[C@@H]1CC(c2ccc(N3CCCC3)c(F)c2)=NO1	inactive	inactive	inactive
NC(=O)c1nc(Nc2ccccc2)sc1NC(=O)C1CCCCC1	inactive	inactive	inactive
C=C1C(=O)OC2CC(C)C(CCC(C)O)=CCC12 (stereo unspecified)	inactive	inactive	inactive
CN1CCN(Cc2ccc(NC(=O)Cc3ccc(Oc4cc(NC(=O)C5CC5)ncn4)cc3)cc2C(F)(F)F)CC1	5.62 µM (active)	6.31 µM (active)	5.62 µM (active)
CC(=O)OC1CCC2(C)C(CCC3(C)C2CC=C2C4C(C)C(C)CCC4(C)CCC23C)C1(C)C(=O)O (stereo unspecified)	inactive	inactive	inactive
O=C(Nc1cccc([N+](=O)[O-])c1)c1cccc(S(=O)(=O)N2CCCCCC2)c1	inactive	inactive	inactive
N#Cc1cc(C2=Nc3ccc(Br)cc3NC(=O)C2)ccn1	inactive	inactive	inactive
CC(C)Nc1nc(Nc2ccccc2)nc(-c2ccccc2)n1	inactive	inactive	inactive
CCn1c(=O)n([C@H]2CCCN(c3nccc(-c4cc5ccccc5o4)n3)C2)c2ccccc21	inactive	inactive	inactive

SMILES	Potency (PA-1)	Potency (Tov-21-G)	Potency (Tov112D)
Nc1nc2c(cnn2CCCc2ccc(O)cc2)c2nc(-c3ccco3)nn12	inactive	inactive	inactive
CCN1C(C)(C)CC(Oc2ccc(C(=O)Nc3ccc(NC(=O)Nc4cc(C(C)(C)C)on4)cc3)nc2)CC1(C)C	inactive	inactive	inactive
COc1ccc(-c2c(C)nn3c(NCCN4CCOCC4)cc(C)nc23)cc1OC	inactive	inactive	inactive
Nc1cccc(CNC(=O)c2ccc(Oc3ccc(OCc4cccc(F)c4)cc3)nc2)c1	inactive	inactive	inactive
Cc1csc2c(N[C@@H](C)CN3CCN(S(=O)(=O)c4ccc(Cl)c(Cl)c4)CC3)ncnc12	inactive	inactive	inactive
C/C=C(\C)C(=O)OC1C[C@@]2(COC(C)=O)O[C@H]2/C=C\[C@@]2(C)O[C@@H]2[C@H]2OC(=O)C(COC(C)=O)=C12 (stereo partly specified)	inactive	inactive	inactive
CC(C)(F)CC(NC(c1ccc(-c2ccc(S(C)(=O)=O)cc2)cc1)C(F)(F)F)C(=O)NC1(C#N)CC1 (stereo unspecified)	inactive	inactive	inactive
CN(c1ccc(NC(=O)Nc2ccccc2)cc1)S(=O)(=O)c1cnn(-c2ccc(F)cc2)c1	inactive	inactive	inactive
CC1OC(=O)C[C@@H]2C(C(=O)O)=CO[C@@H](O[C@H]3O[C@H](CO)[C@@H](O)[C@H](O)[C@H]3O)[C@H]12 (stereo partly specified)	inactive	inactive	inactive
C[C@@H](c1ccc2nccn2c1)n1nnc2ncc(-c3cnn(C)c3)nc21	inactive	inactive	inactive
COc1cc(-c2cn(C3CCc4c(F)cccc4N(CC(F)(F)F)C3=O)nn2)ccc1-n1cnc(C)c1 (stereo unspecified)	inactive	inactive	inactive
CC1(C)CCC(C)(C)c2cc(C#Cc3ccc(C(=O)O)cc3)ccc21	inactive	inactive	inactive
CCCn1cc2c(nc(NC(=O)Nc3ccc(OC)cc3)n3nc(-c4ccco4)nc23)n1	inactive	inactive	inactive
Cc1csc(N(C(=O)CSc2ccc(-c3ccccc3)nn2)C2CC2)n1	inactive	inactive	inactive
CCc1cccc(CC)c1-n1c(C=C(C)C)c(C(=O)N2CCNCC2)cc(-c2nc(-c3ccc(C(F)(F)F)cc3)cs2)c1=O	inactive	inactive	inactive
NS(=O)(=O)Nc1ncnc(OCCOc2ncc(Br)cn2)c1-c1ccc(Br)cc1	inactive	inactive	inactive
CC(C)n1c(=O)c(C(=O)NC2CC3CCC(C2)N3C[C@@H](O)CN(C)S(C)(=O)=O)cc2ccccc21 (stereo partly specified)	inactive	inactive	inactive
C=CC(C)(O)CC[C@@H]1[C@@]2(C)CCCC(C)(C)C2CC[C@@]1(C)O (stereo partly specified)	inactive	inactive	inactive
Fc1ccc(-c2cncc(CN3CCN(c4cccc5c4OCCO5)CC3)c2)cc1	inactive	inactive	inactive
CC(C)=C[C@@H]1[C@H](CO[C@@H]2O[C@H](CO)[C@@H](O)[C@H](O)[C@H]2O)C1(C)C	inactive	inactive	inactive
CC(C)(O)/C=C/C(=O)[C@](C)(O)[C@H]1[C@H](O)C[C@@]2(C)[C@@H]3CC=C4[C@@H](C[C@H](O[C@@H]5O[C@H](CO)[C@@H](O)[C@H](O)[C@H]5O)C(=O)C4(C)C)[C@]3(C)C(=O)C[C@]12C	inactive	inactive	inactive
